Bioassay records from PubChem.
Shown are actives, neighbours in structure and some others; about 11% of the full set was active somewhere.
ALOX12 inhib: blocks human 12-lipoxygenase activity. P18054. purified 12-hLO, xylenol orange hydroperoxide absorbance. Potency, µM (series often up to 57.1 µM), without a hit: top-dose activity change, negative = inhibition, most hits filed as inhibitors. 0.12% of 150,000 active; active = well fitted curve in the direction sought with a large enough effect; inconclusive = small, poorly fitted or top-dose-only effect, or another doubt; inactive = no such curve, though single readings can be large; an effect the other way counts as inactive or inconclusive; note: potency is the fitted concentration of half-maximal effect; nearly all actives have a fitted effect of over 55% in size
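Lipoxygenase turnover measured by absorbance at 573 and 405 nm after Fe-XO development. Human 12hLO 150 nM, arachidonate 40 uM, pH 7.0 Hepes buffer with detergent; 15 min compound preincubation, 30 min reaction.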
HPGD inh: inhibitors of human 15-hydroxyprostaglandin dehydrogenase (HPGD). P15428. purified HPGD, NADH fluorescence kinetic, PGE2 substrate. Potency, µM, for inactives: top-dose activity change, negative = inhibition, usual class: inhibitors. 4.3% of 150,000 active. AID 894; note: potency is the fitted concentration of half-maximal effect
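NADH formation kinetics: reaction with 30 uM PGE2 and 1 mM NAD+ (final), 20 nM enzyme, Tris-HCl pH 8 with Tween 20, after 15 min compound preincubation at room temperature. Fluorescence change, last versus first of five reads.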
ALDH1A1 block: ALDH1A1 (human) enzyme inhibition | P00352 | Purified ALDH1A1, NADH fluorescence, propionaldehyde substrate | Potency, µM (top dose mostly 75.3 µM), inactives show top-dose activity, negative = inhibition, actives largely listed as inhibitors | 7.3% of 220,000 active;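 note: potency is the fitted concentration of half-maximal effect; plate controls were no enzyme wells and a reference inhibitor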
Target sequence (P00352 whole entry, looked up): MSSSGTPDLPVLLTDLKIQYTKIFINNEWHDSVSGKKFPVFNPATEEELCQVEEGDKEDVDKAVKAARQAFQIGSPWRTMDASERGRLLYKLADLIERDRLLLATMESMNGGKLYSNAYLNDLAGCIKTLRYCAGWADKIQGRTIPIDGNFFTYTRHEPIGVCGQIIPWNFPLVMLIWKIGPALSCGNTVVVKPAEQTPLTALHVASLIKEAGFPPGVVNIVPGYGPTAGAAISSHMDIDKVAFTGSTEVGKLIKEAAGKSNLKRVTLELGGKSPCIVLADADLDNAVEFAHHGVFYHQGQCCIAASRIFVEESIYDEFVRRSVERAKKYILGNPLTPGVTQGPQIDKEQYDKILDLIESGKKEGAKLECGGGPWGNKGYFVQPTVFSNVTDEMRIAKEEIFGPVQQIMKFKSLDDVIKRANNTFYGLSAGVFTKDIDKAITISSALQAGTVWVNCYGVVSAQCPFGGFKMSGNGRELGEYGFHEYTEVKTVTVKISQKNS
IMPase inh: cell-permeable inhibitors of inositol monophosphatase (IMPase); P97697; CHO-M1 cells, IP1 accumulation, HTRF TR-FRET ratio; inhibition (IP1 accumulation), % at 46.1 µM; 120,000 tested, under 10 active; active = well fitted curve in the direction sought with a large enough effect in the signal ratio, not every such curve was filed as active; inconclusive = small, poorly fitted or top-dose-only effect, or a change in a side signal; inactive = no such curve, though single readings can be large or run the other way; the % refers to the signal ratio;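 note: cells stimulated with carbachol in lithium chloride buffer; plate controls were DMSO basal wells for no effect and reference inhibitor wells for full effect; higher means more IMPase inhibition seen as more IP1 and lower FRET ratio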
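The IP-One HTRF competitive assay in carbachol-stimulated CHO-M1 cells quantifies cellular IP1. Compounds spanned up to 46 uM final, and activity is expressed as AC50 from concentration-response fits of the ratio and donor data.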
IMPase Li inh: IMPase inhibition in cells with lithium potentiation; CHO-M1 cells, IP1 TR-FRET (IP-One), carbachol + lithium; Potency, µM (series often up to 59.4 µM), for the others: top-dose activity, negative = IMPase inhibition, hits mostly inhibitors; 0.35% of 210,000 active; active = well fitted curve in the direction sought with a large enough effect; inconclusive = small, poorly fitted or top-dose-only effect, or another doubt; inactive = no such curve, though single readings can be large; an effect the other way counts as inactive or inconclusive;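 note: IP1 builds up when IMPase is blocked and the TR-FRET signal falls; potency is the fitted concentration of half-maximal effect; plate controls were basal vehicle for no effect and high inhibitor control for full effect; nearly all actives have a fitted effect of over 50% in size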
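Lithium-sensitised IP1 accumulation assay; M1-expressing CHO cells treated 30 min at 37C with compound. Competitive antibody detection by time-resolved FRET followed a 10 min room-temperature lysis step.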
PNC inhibitor: inhibitors of perinucleolar compartment assembly. activity change (PNC), negative = inhibition, % at 10 µM. 3.1% of 140,000 active. AID 2417. PC3M PTB-GFP, PNC prevalence imaging, 16 h; stronger effect = lower value;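 active = readout at or below -70, meaning at least 70% loss of cells showing the perinucleolar compartment, a nuclear body marking cancer cells; inconclusive = readout between -30 and a set limit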;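 note: plate controls were DMSO wells for no effect and camptothecin positive control wells for full effect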
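PC3M cells stably expressing PTB-GFP, 750–1000 cells/well, treated 16 h at 37 °C with compound (23 nl of library stock), in duplicate. After paraformaldehyde fixation and Hoechst stain, imaged at 20x; PNC prevalence scored by image analysis.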
Active calls of the source: *; ? = inconclusive; / = no result given; ! = not confirmed by another sample; [ ] = remark or other dose. Unless noted, calls come from the whole dose curve; as a rule, active = well fitted inhibition curve with a large enough effect (not every such curve was filed as active); inconclusive = small, poorly fitted or top-dose-only effect, or another doubt; inactive = no such curve, though single readings can be large or run the other way. Unless noted, % is set by controls: 0 for no effect and ±100 for the full control effect.

SMILES | ALOX12 inhib | HPGD inh | ALDH1A1 block | IMPase inh | IMPase Li inh | PNC inhibitor
O=C(c1ccc(COc2ccccc2[N+](=O)[O-])o1)N1CCCCCC1 | -7.5% | 25.1µM* | -15.0% | 5.3 | -0.3%[38.3 µM] | ?
CCCCOCCOCCOCCCC | 2.6% | -1.0% | 7.2% | / | 11.5% | /
Cc1ncc([N+](=O)[O-])n1CCO | -0.3% | -20.7% | 7.94µM*! | -7.2[20.6 µM] | -0.2% | 42.5
CC(/C=C1\SC(=S)N(CCCC(=O)Nc2ccc(C(=O)O)c(O)c2)C1=O)=C\c1ccccc1 | -24.3% | ? | 6.31µM* | -12.3 | 18.5% | -13.8
CCCCC/C=C/C=C1/C(=O)C=C[C@@H]1C/C=C\CCCC(=O)O | -2.0%[0.00818 µM] | -18.4% | -0.8% | / | -4.9% | /
c1ccc(-c2nc(CSc3nnnn3-c3ccccc3)cs2)cc1 | -15.0% | -8.2% | 14.1µM* | 4.4 | 1.0%[38.3 µM] | ?
O=CC1=C(N2CCOCC2)/C(=C/c2ccc(Cl)cc2)CC1 | / | / | 11.2µM* | / | -10.6% | /
Cc1ccc(NC(=O)C(=O)NCCOc2ccc(Cl)cc2)c(C)c1 | -4.2% | -7.9% | 19.7% | / | 5.0% | 14.5
c1ccc(-c2nnc3sc(Cc4cccs4)nn23)cc1 | 4.4% | -25.4% | -35.0% | -0.1 | 10.7% | 221.1
COc1ccc(CNC(=O)CCS(=O)(=O)c2cc(Br)cc3c2N(C(C)=O)C(C)C3)cc1 (configuration not stated) | / | / | / | 2.1 | / | /
Cc1cc(-c2ccccc2)nc(N/N=C/c2ccco2)n1 | -14.7% | -7.7% | -6.3% | 4.7 | -12.8%[38.3 µM] | ?
Cc1nc(NC(N)=S)sc1C(=O)Nc1ccccc1 | -8.8% | -17.3% | ? | -7.0 | -25.4%[38.3 µM] | 42.4
CCOC(=O)c1ccc(NC(=O)CC2Sc3ncnn3C2=O)cc1 (configuration not stated) | -1.2% | 15.8µM* | 1µM* | 18.7 | 12.4% | ?
CC(O)CNCCOc1ccccc1-c1ccccc1 (configuration not stated) | / | / | 11.2µM* | / | 7.3% | /
NNC(=O)c1cnn(Cc2ccccc2)c1N | 7.3% | -8.8% | 12.6µM* | -3.2 | 1.6% | -22.4
CCC(C)(C)NC(=O)c1ccc2c(c1)S(=O)(=O)c1ccccc1C2=O | -10.5% | 25.1µM* | 3.55µM* | 11.4 | ? | ?
COc1ccc(C(=O)N2CCOC2CNC(=O)C(=O)NCc2ccc3c(c2)OCO3)cc1 (configuration not stated) | / | / | 5.7% | / | 1.4% | /
C/C(N)=C(/C#N)C(=O)CSc1nc2ccccc2c(=O)n1-c1ccc(C)c(Cl)c1 | -3.1% | -19.9% | 3.9% | 3.8 | 11.2µM* | 28.7
Cn1c(-c2ccccc2)cnc1SCC(=O)N1CCCc2ccccc21 | 0.2% | -12.6% | 10µM* | / | 26.2% | ?
Cc1cccc(NC(=O)C(c2ccccc2Cl)N2CCOCC2)c1 (configuration not stated) | / | / | 25.1µM* | / | -0.5% | /
Cc1ccccc1-c1cc(Nc2ccc(F)cc2)ncn1 | -2.3% | 14.1µM* | -4.9% | / | 0.4% | /
CCCCNC(=O)c1onc(CSc2ccccc2CC)c1C(=O)O | 5.2% | -28.2% | 8.8% | -8.2 | -1.8%[38.3 µM] | -108.8*
CC(=O)c1ccc(NC(=O)C(C)Sc2ccccn2)cc1 (configuration not stated) | / | / | ? | / | 13.1% | /
CCN(CC)C(=O)c1ccc2c3c(cccc13)C(=O)N(CCc1ccc(OC)c(OC)c1)C2=O | -2.1% | 17.8µM* | -8.8% | 2.0 | 6.2% | -12.9
c1ccc(C[n+]2cccc3c4ccccc4ccc32)cc1 | 8.6% | ? | ? | 15.7 | 25.1%[38.3 µM] | 30.3
